We go through 13 molecules from ChEMBL document CHEMBL1961873, “Compounds: GSK PKIS; Assays: Nanosyn kinase panel” (2012).

Test [1] addresses Platelet-derived growth factor receptor beta (Homo sapiens) (UniProt P09619). Particulars: at 1 µM.
In test [2] the target is Tyrosine-protein kinase FRK (Homo sapiens) (UniProt P42685). Particulars: at 0.1 µM.
Test [3] has the same target. Particulars: at 1 µM.
Test [4] has as its target Protein-tyrosine kinase 2-beta (Homo sapiens) (UniProt Q14289). Particulars: at 0.1 µM.
Test [5] shares this target. Particulars: at 1 µM.
Test [6] addresses Proto-oncogene tyrosine-protein kinase receptor Ret (Homo sapiens) (UniProt P07949). As to conditions: at 0.1 µM.
Test [7] shares this target. Particulars: at 1 µM.
The subject of test [8] is Proto-oncogene tyrosine-protein kinase receptor Ret (Homo sapiens), P07949 [V804L]. Particulars: at 0.1 µM.
For test [9] the test system is unchanged. As to conditions: at 1 µM.
The subject of test [10] is Proto-oncogene tyrosine-protein kinase receptor Ret (Homo sapiens), P07949 [Y791F]. Particulars: at 0.1 µM.
Test [11] has the same test system. As to conditions: at 1 µM.
In test [12] the target is Macrophage-stimulating protein receptor (Homo sapiens) (UniProt Q04912). As to conditions: at 0.1 µM.
Macrophage-stimulating protein receptor (Homo sapiens), sequence (Q04912 25-304 limits assumed): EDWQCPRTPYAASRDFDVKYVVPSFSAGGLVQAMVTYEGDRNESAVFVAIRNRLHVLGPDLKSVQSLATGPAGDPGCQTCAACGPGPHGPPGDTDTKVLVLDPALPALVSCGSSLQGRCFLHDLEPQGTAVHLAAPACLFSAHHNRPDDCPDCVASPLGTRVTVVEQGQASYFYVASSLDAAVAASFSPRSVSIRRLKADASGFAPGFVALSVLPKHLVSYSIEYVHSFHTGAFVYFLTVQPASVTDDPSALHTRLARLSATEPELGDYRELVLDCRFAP
Macrophage-stimulating protein receptor (Homo sapiens), sequence (Q04912 310-1400 limits assumed): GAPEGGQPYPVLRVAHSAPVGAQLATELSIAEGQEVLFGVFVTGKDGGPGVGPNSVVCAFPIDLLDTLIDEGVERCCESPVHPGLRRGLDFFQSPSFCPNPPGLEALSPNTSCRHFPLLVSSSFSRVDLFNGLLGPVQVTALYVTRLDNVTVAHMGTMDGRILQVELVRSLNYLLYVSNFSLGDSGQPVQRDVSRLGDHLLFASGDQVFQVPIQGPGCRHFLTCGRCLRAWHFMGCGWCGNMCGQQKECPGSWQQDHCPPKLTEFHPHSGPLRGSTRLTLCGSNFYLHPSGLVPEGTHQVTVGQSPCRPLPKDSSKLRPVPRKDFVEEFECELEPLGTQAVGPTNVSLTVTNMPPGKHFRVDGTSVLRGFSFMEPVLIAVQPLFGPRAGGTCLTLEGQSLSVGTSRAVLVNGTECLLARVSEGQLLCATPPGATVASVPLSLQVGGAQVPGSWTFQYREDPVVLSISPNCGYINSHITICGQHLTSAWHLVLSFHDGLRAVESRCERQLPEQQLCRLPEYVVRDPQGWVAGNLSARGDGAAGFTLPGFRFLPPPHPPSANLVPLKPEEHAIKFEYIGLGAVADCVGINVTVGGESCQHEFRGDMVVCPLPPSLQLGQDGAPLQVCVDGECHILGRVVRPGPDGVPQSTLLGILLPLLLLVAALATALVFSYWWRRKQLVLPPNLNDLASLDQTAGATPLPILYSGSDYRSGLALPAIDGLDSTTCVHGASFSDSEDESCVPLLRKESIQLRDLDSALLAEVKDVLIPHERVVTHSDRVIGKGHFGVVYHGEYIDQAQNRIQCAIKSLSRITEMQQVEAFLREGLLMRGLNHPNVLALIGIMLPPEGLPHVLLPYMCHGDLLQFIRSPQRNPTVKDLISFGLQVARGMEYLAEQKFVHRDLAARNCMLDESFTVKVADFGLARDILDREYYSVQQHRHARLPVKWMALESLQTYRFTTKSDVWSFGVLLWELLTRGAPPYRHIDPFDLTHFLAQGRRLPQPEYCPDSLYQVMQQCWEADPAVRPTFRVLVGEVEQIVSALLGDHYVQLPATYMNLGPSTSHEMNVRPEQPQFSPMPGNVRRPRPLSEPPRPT
Test [13] has the same target. As to conditions: at 1 µM.
Test [14] deals with Proto-oncogene tyrosine-protein kinase ROS (Homo sapiens) (UniProt P08922). Particulars: at 0.1 µM.
For test [15] the target is unchanged. As to conditions: at 1 µM.
Test [16] concerns the target Proto-oncogene tyrosine-protein kinase Src (Homo sapiens) (UniProt P12931). Particulars: at 0.1 µM.
For test [17] the target is unchanged. As to conditions: at 1 µM.
Test [18] addresses Tyrosine-protein kinase Srms (Homo sapiens) (UniProt Q9H3Y6). As to conditions: at 0.1 µM.
Test [19] has the same target. As to conditions: at 1 µM.
Test [20] deals with Tyrosine-protein kinase SYK (Homo sapiens) (UniProt P43405). Particulars: at 0.1 µM.

The structures appear in SMILES notation.

Proto-oncogene tyrosine-protein kinase Src (Homo sapiens), sequence (P12931 2-536 limits assumed): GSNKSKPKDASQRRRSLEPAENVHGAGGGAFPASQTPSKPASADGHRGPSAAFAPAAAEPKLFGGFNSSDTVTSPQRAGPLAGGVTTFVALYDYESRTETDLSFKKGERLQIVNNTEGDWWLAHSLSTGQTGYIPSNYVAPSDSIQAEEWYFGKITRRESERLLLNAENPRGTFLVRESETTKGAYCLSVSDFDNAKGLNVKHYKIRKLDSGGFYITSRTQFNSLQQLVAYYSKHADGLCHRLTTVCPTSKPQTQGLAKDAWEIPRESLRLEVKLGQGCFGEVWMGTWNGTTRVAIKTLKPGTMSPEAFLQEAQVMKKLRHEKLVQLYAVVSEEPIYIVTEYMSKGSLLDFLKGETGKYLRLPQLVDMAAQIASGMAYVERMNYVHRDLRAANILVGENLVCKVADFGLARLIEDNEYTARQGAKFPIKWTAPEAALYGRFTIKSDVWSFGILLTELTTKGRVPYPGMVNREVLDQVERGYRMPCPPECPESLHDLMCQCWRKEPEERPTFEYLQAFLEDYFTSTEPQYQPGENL
Proto-oncogene tyrosine-protein kinase receptor Ret (Homo sapiens), sequence (P07949 whole entry): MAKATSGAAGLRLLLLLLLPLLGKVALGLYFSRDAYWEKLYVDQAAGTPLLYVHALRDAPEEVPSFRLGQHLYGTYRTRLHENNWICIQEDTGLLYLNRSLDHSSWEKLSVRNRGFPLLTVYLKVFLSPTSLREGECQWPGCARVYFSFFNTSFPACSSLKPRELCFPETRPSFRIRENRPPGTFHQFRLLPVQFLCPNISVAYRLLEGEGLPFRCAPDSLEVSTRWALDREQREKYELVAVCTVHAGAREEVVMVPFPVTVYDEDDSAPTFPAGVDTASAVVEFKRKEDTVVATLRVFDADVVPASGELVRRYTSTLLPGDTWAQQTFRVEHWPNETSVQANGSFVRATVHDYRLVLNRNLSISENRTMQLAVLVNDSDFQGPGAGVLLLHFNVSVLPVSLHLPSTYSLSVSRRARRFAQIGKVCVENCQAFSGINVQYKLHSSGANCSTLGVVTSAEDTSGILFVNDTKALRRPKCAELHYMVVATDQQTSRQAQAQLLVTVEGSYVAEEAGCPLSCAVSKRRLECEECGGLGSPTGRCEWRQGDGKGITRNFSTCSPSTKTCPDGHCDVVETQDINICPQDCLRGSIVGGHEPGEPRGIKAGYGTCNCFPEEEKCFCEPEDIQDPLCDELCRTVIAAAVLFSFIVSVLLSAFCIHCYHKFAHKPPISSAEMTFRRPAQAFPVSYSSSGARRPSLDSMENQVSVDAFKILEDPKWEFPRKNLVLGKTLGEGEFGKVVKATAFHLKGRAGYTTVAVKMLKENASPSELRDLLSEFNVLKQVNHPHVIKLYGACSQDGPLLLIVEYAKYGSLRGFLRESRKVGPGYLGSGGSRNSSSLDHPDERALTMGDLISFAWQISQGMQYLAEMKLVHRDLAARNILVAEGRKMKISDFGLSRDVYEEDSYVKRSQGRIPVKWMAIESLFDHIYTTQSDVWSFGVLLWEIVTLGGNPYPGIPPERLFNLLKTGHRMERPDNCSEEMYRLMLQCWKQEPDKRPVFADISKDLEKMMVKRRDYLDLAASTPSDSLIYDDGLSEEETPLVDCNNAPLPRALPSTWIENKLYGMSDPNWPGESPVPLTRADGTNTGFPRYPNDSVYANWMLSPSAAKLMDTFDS
Tyrosine-protein kinase FRK (Homo sapiens), sequence (P42685 whole entry): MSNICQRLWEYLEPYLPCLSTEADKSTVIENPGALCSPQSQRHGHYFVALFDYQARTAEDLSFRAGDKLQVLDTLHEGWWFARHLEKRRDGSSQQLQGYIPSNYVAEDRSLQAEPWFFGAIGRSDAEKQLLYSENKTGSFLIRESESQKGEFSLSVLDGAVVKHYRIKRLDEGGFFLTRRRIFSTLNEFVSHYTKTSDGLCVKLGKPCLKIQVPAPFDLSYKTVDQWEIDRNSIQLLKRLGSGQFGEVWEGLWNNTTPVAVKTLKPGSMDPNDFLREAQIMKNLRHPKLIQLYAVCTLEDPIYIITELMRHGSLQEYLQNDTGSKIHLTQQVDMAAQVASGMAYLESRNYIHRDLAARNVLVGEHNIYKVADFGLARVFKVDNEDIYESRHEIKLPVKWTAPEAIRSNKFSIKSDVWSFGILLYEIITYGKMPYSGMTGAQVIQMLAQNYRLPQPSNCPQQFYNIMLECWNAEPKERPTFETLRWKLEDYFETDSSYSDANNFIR
Protein-tyrosine kinase 2-beta (Homo sapiens), sequence (Q14289 whole entry, looked up): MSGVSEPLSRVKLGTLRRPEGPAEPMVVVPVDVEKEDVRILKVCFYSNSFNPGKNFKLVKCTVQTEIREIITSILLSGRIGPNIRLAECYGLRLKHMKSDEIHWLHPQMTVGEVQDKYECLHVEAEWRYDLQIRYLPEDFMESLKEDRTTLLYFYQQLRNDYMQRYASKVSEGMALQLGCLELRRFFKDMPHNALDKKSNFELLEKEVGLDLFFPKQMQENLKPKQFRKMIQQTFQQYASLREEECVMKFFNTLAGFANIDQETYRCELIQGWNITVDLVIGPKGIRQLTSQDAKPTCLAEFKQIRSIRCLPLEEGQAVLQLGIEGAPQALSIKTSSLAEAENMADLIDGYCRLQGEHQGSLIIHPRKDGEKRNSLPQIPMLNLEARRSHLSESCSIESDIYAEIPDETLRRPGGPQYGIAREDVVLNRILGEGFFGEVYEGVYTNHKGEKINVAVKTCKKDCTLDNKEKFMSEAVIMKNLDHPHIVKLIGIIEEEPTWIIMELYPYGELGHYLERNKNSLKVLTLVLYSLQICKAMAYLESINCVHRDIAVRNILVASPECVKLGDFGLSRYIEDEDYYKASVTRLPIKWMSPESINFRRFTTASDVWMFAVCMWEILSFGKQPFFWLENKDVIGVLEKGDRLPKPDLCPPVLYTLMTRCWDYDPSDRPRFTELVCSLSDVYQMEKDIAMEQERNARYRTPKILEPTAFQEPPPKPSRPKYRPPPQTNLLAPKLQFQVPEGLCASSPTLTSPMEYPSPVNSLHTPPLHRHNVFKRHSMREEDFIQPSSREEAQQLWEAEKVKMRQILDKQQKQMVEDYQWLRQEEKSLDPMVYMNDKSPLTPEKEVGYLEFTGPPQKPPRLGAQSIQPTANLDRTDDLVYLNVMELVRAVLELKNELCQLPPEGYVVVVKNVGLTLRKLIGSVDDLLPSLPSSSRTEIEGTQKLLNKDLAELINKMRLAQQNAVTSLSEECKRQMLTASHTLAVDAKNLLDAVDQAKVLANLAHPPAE
Tyrosine-protein kinase Srms (Homo sapiens), sequence (Q9H3Y6 whole entry): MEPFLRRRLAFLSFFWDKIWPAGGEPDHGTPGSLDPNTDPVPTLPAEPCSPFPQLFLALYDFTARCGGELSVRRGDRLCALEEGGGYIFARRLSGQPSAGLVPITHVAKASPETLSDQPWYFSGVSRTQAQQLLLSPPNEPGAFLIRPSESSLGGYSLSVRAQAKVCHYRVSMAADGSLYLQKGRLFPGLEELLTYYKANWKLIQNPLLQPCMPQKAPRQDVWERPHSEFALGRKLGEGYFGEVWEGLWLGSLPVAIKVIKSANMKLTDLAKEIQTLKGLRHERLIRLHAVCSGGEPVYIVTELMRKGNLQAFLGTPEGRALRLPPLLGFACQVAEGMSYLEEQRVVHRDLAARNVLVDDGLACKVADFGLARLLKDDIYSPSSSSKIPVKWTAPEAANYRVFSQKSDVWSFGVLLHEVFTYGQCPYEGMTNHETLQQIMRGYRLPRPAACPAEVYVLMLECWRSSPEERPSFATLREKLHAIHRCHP
Proto-oncogene tyrosine-protein kinase receptor Ret (Homo sapiens), P07949 [Y791F], sequence (P07949 whole entry Y791F): as the sequence (P07949 whole entry) above, with Y791F counted along it

Broadly, the inhibition is the change of the read-out against control, counted positive when it falls. For `CCOc1ccc2c(-c3ccnc(Nc4cccc(C(F)(F)F)c4)n3)cnn2n1`, the inhibition in test [1] was 20.5%; in test [2], 2.02%; in test [3], 0.63%; in [4] it was -2%; in test [5], 3.33%; in test [6], 0.9%. In addition, the inhibition in test [7] was 5.18%; in test [8] it was 5.38%; in test [9], 6.22%; in test [10], 7.78%; in test [11] it was 12.4%; in test [12], 4.92%. The inhibition in [13] was -3.11%; in [14] it was 2.05%; in test [15] it was 15%; in test [16], 4.83%; in [17], 3.76%; in [18], -3.13%. In addition, the inhibition in [19] is -1.56%; in test [20], -1.67%.

With `COc1ccc2[nH]c3c4[nH]c5ccc(OC)cc5c4c4c(c3c2c1)C(=O)NC4=O`, the inhibition in [1] was 85.1%; in test [2], -0.26%; in [3], 0.68%; in test [4], 29.5%; in test [5] it was 80.6%; in test [6], 40.5%. In addition, the inhibition in test [7] is 77.3%; in test [8], 71%; in test [9] it was 82.1%; in [10], 44.8%; in test [11], 67.3%; in test [12], 6.28%. Besides, the inhibition in test [13] is 16.9%; in test [14], 55.8%; in [15], 79.1%; in [16], -1.01%; in [17], 20.4%; in [18], 3.34%. Further, the figures for the inhibition in [19] and in test [20] were 15.6% and -7.81%, respectively.

As to `CCN(CC)S(=O)(=O)c1ccc(OC)c(Nc2ncc(-c3ccccc3)o2)c1`, the inhibition in test [1] was 63.8%; in test [2], 1.39%; in test [3] it was 9.88%; in [4] it was -0.93%; in test [5] it was 16.5%; in test [6], 9.2%. In addition, the inhibition worked out at 36.2% in test [7]; 3.84% in [8]; 21.3% in [9]; 5.14% in test [10]; 35.7% in test [11]; 4% in test [12]. The inhibition was -1.9% in test [13]; 1.91% in test [14]; 19% in [15]; 9.87% in [16]; 56.4% in test [17]; 1.97% in [18]. Also, the inhibition is 3.53% in [19] and 0.84% in [20].

As for `COc1ccc2c(-c3ccnc(Nc4cccc(OC(F)(F)F)c4)n3)cnn2n1`, the inhibition in test [1] was 32.6%; in [2], 1.94%; in test [3], 1.99%; in [4] it was 14.4%; in test [5] it was 59.9%; in test [6] it was 3.2%. Further, the inhibition in test [7] worked out at 8.79%; in test [8], 3.12%; in [9] it was 12.5%; in [10] it was 1.41%; in [11] it was 11.9%; in test [12], 2.53%. In addition, the inhibition is 9.83% in [13]; 11.1% in test [14]; 46.5% in test [15]; 5.55% in test [16]; 23.6% in [17]; -1.28% in test [18]. In addition, the inhibition in test [19] was 1.58%; in [20], -2.58%.

As for `CCn1cc(-c2ccnc3[nH]ccc23)c(-c2cccc(NC(=O)Nc3ccc(OCc4ccccc4)cc3)c2)n1`, the inhibition in test [1] was determined as 3.09%; in test [2] it was 1.32%; in [3], 1.39%; in test [4], 3.44%; in test [5], 3.88%; in [6], 0.08%. For the same molecule, the inhibition in test [7] was 0.88%; in [8] it was 0.99%; in [9], 0.01%; in [10] it was 2.29%; in test [11], 11.9%; in [12] it was -0.2%. The inhibition in test [13] was 23.8%; in [14], 1.33%; in test [15], 0.45%; in test [16] it was 1.17%; in test [17], 6.43%; in [18], -1.11%. Further, the inhibition in [19] was -1.61%; in [20], -1.9%.

`Fc1ccc(-c2cc(-c3c[nH]nc3-c3ccccn3)ccn2)cc1`: the inhibition in test [1] was 11.8%; in test [2] it was 2.82%; in [3], 1.26%; in test [4] it was 7.36%; in [5], 19.4%; in test [6], 5.13%. In addition, the inhibition in test [7] came out at 2.43%; in test [8], 2.33%; in test [9], 8.21%; in test [10], 3.92%; in test [11], 13.8%; in test [12] it was 4.71%. Further, the inhibition is 8.86% in test [13]; 6.8% in [14]; 8.14% in test [15]; 0.27% in test [16]; 9% in test [17]; -0.96% in test [18]. In addition, the inhibition was -1.26% in test [19] and 0.3% in test [20].

As for `CC(=O)Nc1cccc(C#Cc2cncnc2Nc2ccc(OCc3cccc(F)c3)c(Cl)c2)c1`, the inhibition is 6.94% in test [1]; 0.81% in [2]; 2.51% in [3]; -2.17% in test [4]; 4.14% in [5]; 6.84% in test [6]. The inhibition in test [7] amounted to 11%; in test [8], 5.7%; in [9], 9.51%; in test [10], 13.3%; in test [11] it was 13.3%; in [12], 0.77%. The inhibition in [13] was found to be 4.22%; in test [14] it was 7.46%; in test [15] it was 12.2%; in [16], 10.8%; in [17], 6.18%; in [18], 2.87%. For the same molecule, the inhibition is 0.23% in test [19] and 3.21% in [20].

As to `CCCN1CCC(c2ccc(Nc3nc(Nc4cc(F)ccc4C(N)=O)c4cc[nH]c4n3)c(OC)c2)CC1`, the inhibition was determined as 54.5% in test [1]; 4.23% in test [2]; 19.3% in test [3]; 94.9% in test [4]; 96.8% in [5]; 9.07% in test [6]. The inhibition in test [7] is 28.1%; in test [8] it was 9.84%; in test [9], 51.4%; in [10] it was 10%; in test [11] it was 35.8%; in test [12] it was 8.19%. For the same molecule, the inhibition was 8.86% in [13]; 60.7% in test [14]; 81.3% in test [15]; -0.59% in [16]; 15.3% in test [17]; 1.02% in [18]. Also, the inhibition is 14.8% in [19] and -9.2% in test [20].

As for `COC(=O)Nc1nc2ccc(S(=O)(=O)c3ccc(NC(=O)Nc4cc(C(F)(F)F)ccc4F)cc3)cc2[nH]1`, the inhibition was 4.49% in [1]; 2.02% in test [2]; 0.33% in test [3]; 2.8% in test [4]; 6.27% in test [5]; 5.15% in test [6]. Also, the inhibition worked out at 5.22% in [7]; 5.11% in [8]; 2.64% in test [9]; 5.5% in test [10]; 0.06% in test [11]; 0.24% in [12]. In addition, the inhibition in [13] is 1.14%; in [14], 2.51%; in test [15] it was 3.41%; in test [16] it was 7.41%; in test [17], 6.38%; in test [18], -0.37%. Further, the inhibition is -3.26% in test [19] and 1.38% in test [20].

Regarding `COc1ccc(-c2oc3ncnc(N)c3c2-c2ccc(NC(=O)Nc3cc(C(F)(F)F)ccc3F)cc2)cc1`, the inhibition was determined as 80.4% in test [1]; 11.5% in [2]; 65% in test [3]; 18.8% in test [4]; 91% in test [5]; 89% in [6]. Also, the inhibition in [7] turned out to be 93.6%; in test [8] it was 69.5%; in test [9], 87.8%; in test [10], 74.4%; in test [11] it was 94.7%; in test [12], 4.83%. Also, the inhibition was found to be 21.8% in [13]; 32.7% in [14]; 81.2% in test [15]; 43.1% in test [16]; 91.1% in test [17]; 1.78% in [18]. The inhibition is 8.83% in test [19] and -0.9% in test [20].

In the case of `COc1cc(Nc2nccc(Nc3ccc4c(C)n[nH]c4c3)n2)cc(OC)c1OC`, the inhibition in test [1] is 87.5%; in test [2], 1.94%; in test [3] it was 11.5%; in test [4] it was 25.2%; in test [5], 84.3%; in [6], 51.1%. In addition, the inhibition in test [7] turned out to be 84%; in [8] it was 25.3%; in [9] it was 68.7%; in [10] it was 57.5%; in test [11] it was 82.4%; in test [12], 6.16%. Besides, the inhibition turned out to be 34.4% in test [13]; 40.6% in test [14]; 70% in test [15]; 68.4% in test [16]; 92.1% in test [17]; 4.33% in [18]. The inhibition is 12.6% in [19] and -1.75% in test [20].

In the case of `COc1ccc(-c2cc3c(N)ncnc3o2)cc1`, the inhibition was 11.2% in test [1]; 0.49% in test [2]; 0.16% in test [3]; -4.88% in test [4]; 8.21% in test [5]; -1.19% in test [6]. Moreover, the inhibition is 0.94% in test [7]; 0.48% in test [8]; 2.98% in test [9]; 2.13% in [10]; 4.56% in test [11]; -4.17% in test [12]. The inhibition in [13] was -1.06%; in test [14], 2.19%; in test [15], 4.11%; in [16], -1.14%; in [17], 7.59%; in test [18] it was 1.52%. Also, the inhibition in test [19] is 3.06%; in [20], 0.62%.

For the molecule `CS(=O)(=O)CCNCc1ccc(-c2ccc3ncnc(Nc4ccc(OCc5ccccc5)c(C(F)(F)F)c4)c3c2)o1`, the inhibition in test [1] is 2%; in [2], 3.35%; in [3], 2.29%; in [4], 8.29%; in test [5], 7.02%; in [6] it was 5.03%. The inhibition in test [7] was 2.3%; in test [8] it was 3.65%; in [9], 4.42%; in test [10], 6.07%; in test [11] it was 6.81%; in test [12] it was -2.49%. The inhibition was -4.8% in [13]; 3.04% in test [14]; 6.52% in [15]; 6.38% in test [16]; 7.74% in [17]; -2.3% in test [18]. For the same molecule, the inhibition in test [19] was -1.62%; in [20] it was -2.88%.
